Laboratory results from PubChem BioAssay (Tox21).
Results filed as inconclusive are left out. The source made the active and inactive calls. Unless noted, calls follow the shape of the full dose curve.

What was measured:
[1] = Nuclear factor erythroid 2-related factor 2/antioxidant responsive element (Nrf2/ARE) small molecule agonists: qHTS cell viability counter screen in human keratinocytes (AID 1919968; active = well fitted curve in the direction sought with a large enough effect in the repeat runs; an effect the other way counts as inactive or inconclusive; also: nearly all actives have a fitted effect of over 55% in size)
How it was run: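 Fluorescence read-out from CellTiter-Fluor after 1 h at 37 C. Wells held HaCaT-derived ARE-luciferase reporter cells (1,500/well) treated 23 h with DMSO-dissolved compounds. Run in the same wells as the luciferase agonist read.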

[2] = Nuclear factor erythroid 2-related factor 2/antioxidant responsive element (Nrf2/ARE) small molecule agonists: luciferase reporter gene qHTS assay in human keratinocytes (AID 1919969); also: nearly all actives have a fitted effect of over 35% in size
[3] = molecular target: Gonadotropin-releasing hormone receptor (Homo sapiens) (UniProt P30968); experiment: Human gonadotropin-releasing hormone receptor (GnRHR) small molecule agonists, calcium flux assay in GnRHR-HEK293 cells (AID 1920063); also: nearly all actives have a fitted effect of over 35% in size
Gonadotropin-releasing hormone receptor (Homo sapiens), sequence (P30968 whole entry, looked up): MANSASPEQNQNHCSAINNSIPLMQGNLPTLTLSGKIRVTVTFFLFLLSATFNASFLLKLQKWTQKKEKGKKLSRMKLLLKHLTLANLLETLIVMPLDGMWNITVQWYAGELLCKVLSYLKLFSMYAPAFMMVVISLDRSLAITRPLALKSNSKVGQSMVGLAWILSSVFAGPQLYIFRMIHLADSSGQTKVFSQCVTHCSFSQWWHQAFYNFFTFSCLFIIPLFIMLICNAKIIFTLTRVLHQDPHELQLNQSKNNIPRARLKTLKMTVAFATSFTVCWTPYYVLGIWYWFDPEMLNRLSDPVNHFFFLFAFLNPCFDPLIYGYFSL
How it was run: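 Calcium-dye fluorescence, Ex/Em=480/540, recorded every 1 sec over 3 min after compound addition to GnRHR-HEK293 cells. Cells had been seeded 18 hours earlier and dye-loaded for 1 hour at 37 C. Fifteen concentrations, triplicates.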

[4] = molecular target: KiSS-1 receptor (Homo sapiens) (UniProt Q969F8); experiment: Human kisspeptin (KISS1R) small molecule agonists, calcium flux assay in KISS1R-HEK293 cells (AID 1920064; active = well fitted curve in the direction sought with a large enough effect in the repeat runs; an effect the other way counts as inactive or inconclusive)
KiSS-1 receptor (Homo sapiens), sequence (Q969F8 whole entry, looked up): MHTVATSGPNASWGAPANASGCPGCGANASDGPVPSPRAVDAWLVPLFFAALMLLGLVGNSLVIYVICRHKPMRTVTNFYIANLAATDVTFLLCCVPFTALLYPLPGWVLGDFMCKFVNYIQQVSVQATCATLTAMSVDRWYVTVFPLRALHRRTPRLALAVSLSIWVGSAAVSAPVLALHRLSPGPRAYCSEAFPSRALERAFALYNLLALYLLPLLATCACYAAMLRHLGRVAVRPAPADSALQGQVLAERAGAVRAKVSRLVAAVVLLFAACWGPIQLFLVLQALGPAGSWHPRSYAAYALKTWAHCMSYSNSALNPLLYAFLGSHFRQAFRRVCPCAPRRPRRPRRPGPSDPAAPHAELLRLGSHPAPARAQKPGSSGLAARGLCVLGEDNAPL
How it was run: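 Calcium flux read-out: kinetic fluorescence at Ex/Em=480/540, 1 s intervals over 3 min, after pin-tool compound addition to dye-loaded KISS1R-HEK293 cells. Fifteen concentrations, triplicates.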

[5] = G protein-coupled receptor (GPCR) small molecule agonists, calcium flux assay: HEK293 wild type cell line counter screen (AID 1920065)
How it was run: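 Agonist mode; 18 h seeding at 37 C, 1 h dye load at 37 C; compounds pinned from DMSO, ATP as positive control; kinetic fluorescence 480/540 nm, 3 min, 1 s reads; 15 concentrations, triplicate.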

[6] = p53 small molecule agonists, cell-based qHTS assay with human liver microsomes (AID 1963577)
How it was run: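 Compounds act here after metabolic activation: human liver microsomes and NADPH, both at 0.5 mg/mL final, were co-added to p53RE-bla cells. Incubation ran 16 h at 37 C, followed by LiveBLAzer detection.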

[7] = p53 small molecule agonists, cell-based qHTS assay with rat liver microsomes (AID 1963578)
How it was run: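 Read-out is beta-lactamase reporter fluorescence (LiveBLAzer, 2 h, room temperature, dark) in p53RE-bla cells treated 16 h at 37 C with compound, rat liver microsomes and NADPH, both 0.5 mg/mL final.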

[8] = p53 small molecule agonists, cell-based qHTS assay with human liver microsomes: qHTS cell viability counter screen (AID 1963579); also: nearly all actives have a fitted effect of over 45% in size
How it was run: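 Cells carrying the p53 response-element beta-lactamase reporter are treated for 16 h at 37 C with test compounds in the presence of human liver microsomes and NADPH (both 0.5 mg/mL final); ATP-based CellTiter-Glo luminescence then reports viability.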

[9] = p53 small molecule agonists, cell-based qHTS assay with rat liver microsomes: qHTS cell viability counter screen (AID 1963580); also: nearly all actives have a fitted effect of over 45% in size
How it was run: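 Counter screen for cytotoxicity under metabolic activation: rat liver microsomes and NADPH, 0.5 mg/mL final each, added with compounds to p53RE-bla HCT-116 cells; 16 h at 37 C, then ATP luminescence read.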

[10] = p53 small molecule agonists, cell-based qHTS assay: qHTS cell viability counter screen (AID 1963581); also: nearly all actives have a fitted effect of over 45% in size
How it was run: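 Cytotoxicity read-out: ATP-based luminescence (CellTiter-Glo, 30 min RT) measured in the same wells as the p53 reporter assay, HCT-116 p53RE-bla cells, 16 h compound exposure at 37 C.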

[11] = molecular target: 5-hydroxytryptamine receptor 2A (Homo sapiens) (UniProt P28223); experiment: 5-hydroxytryptamine receptor 2A (HTR2A) small molecule agonists, cell-based qHTS assay (AID 1963587); also: nearly all actives have a fitted effect of over 30% in size
5-hydroxytryptamine receptor 2A (Homo sapiens), sequence (P28223 whole entry, looked up): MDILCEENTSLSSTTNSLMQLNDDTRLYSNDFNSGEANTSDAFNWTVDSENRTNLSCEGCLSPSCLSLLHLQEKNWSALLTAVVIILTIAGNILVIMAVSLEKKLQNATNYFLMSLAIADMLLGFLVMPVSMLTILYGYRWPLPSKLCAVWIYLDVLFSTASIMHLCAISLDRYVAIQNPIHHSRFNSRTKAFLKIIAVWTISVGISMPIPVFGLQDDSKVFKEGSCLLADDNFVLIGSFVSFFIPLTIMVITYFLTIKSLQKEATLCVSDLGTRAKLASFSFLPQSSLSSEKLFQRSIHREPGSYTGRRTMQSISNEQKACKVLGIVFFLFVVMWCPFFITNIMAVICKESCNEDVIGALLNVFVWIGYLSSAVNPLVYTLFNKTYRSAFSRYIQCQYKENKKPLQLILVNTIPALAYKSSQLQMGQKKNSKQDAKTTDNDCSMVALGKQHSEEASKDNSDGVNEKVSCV
How it was run: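 HTR2A-CHO cells, plated 18 h at 37 C/5% CO2, dye-loaded 1 h at 37 C; compounds in DMSO added by pin tool (agonist mode). Intracellular calcium flux read as kinetic fluorescence on FDSS over 2 min at 1 s intervals.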

[12] = molecular target: Muscarinic acetylcholine receptor M1 (Homo sapiens) (UniProt P11229); experiment: Cholinergic receptor muscarinic 1 (CHRM1) small molecule antagonists, cell-based qHTS assay (AID 1963588); also: nearly all actives have a fitted effect of over 40% in size
Muscarinic acetylcholine receptor M1 (Homo sapiens), sequence (P11229 whole entry, looked up): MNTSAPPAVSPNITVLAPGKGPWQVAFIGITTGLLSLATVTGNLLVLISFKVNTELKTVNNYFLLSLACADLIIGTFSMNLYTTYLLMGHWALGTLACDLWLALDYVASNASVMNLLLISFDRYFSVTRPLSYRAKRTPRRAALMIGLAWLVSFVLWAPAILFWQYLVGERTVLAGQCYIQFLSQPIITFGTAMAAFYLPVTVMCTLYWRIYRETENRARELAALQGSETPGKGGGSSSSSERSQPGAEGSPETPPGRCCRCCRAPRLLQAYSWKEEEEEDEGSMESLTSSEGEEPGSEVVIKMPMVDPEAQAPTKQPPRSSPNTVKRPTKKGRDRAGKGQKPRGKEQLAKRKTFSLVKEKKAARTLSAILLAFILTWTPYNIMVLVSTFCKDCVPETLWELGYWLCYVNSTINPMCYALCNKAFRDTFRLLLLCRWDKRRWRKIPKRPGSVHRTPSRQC
How it was run: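 Compounds were tested at 15 concentrations in three independent runs. Dye-loaded CHRM1-CHO cells were exposed 5 min at room temperature before stimulation by acetylcholine added at 50nM. Intracellular calcium was read kinetically on FDSS for 3 min.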

[13] = molecular target: Muscarinic acetylcholine receptor M1 (Homo sapiens) (UniProt P11229); experiment: Cholinergic receptor muscarinic 1 (CHRM1) small molecule agonists, cell-based qHTS assay (AID 1963589); also: nearly all actives have a fitted effect of over 35% in size
How it was run: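 Calcium flux read-out: kinetic fluorescence at 1 sec intervals after pin-tool compound addition to dye-loaded CHRM1-CHO cells (human M1). Agonist mode; 15 concentrations tested in triplicate independent runs.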

[14] = cAMP Responsive Elements (CRE) small molecule agonists, cell-based qHTS assay (AID 1963590)
How it was run: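 Beta-lactamase reporter readout: LiveBLAzer B/G FRET substrate, 2 h at room temperature, added after 3 h compound treatment of CRE-bla HEK 293T cells at 37 C/5% CO2.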

[15] = molecular target: D(2) dopamine receptor (Homo sapiens) (UniProt P14416); experiment: Dopamine D2 receptor (DRD2) small molecule agonists, cell-based qHTS assay (AID 1963594); also: nearly all actives have a fitted effect of over 35% in size
D(2) dopamine receptor (Homo sapiens), sequence (P14416 whole entry, looked up): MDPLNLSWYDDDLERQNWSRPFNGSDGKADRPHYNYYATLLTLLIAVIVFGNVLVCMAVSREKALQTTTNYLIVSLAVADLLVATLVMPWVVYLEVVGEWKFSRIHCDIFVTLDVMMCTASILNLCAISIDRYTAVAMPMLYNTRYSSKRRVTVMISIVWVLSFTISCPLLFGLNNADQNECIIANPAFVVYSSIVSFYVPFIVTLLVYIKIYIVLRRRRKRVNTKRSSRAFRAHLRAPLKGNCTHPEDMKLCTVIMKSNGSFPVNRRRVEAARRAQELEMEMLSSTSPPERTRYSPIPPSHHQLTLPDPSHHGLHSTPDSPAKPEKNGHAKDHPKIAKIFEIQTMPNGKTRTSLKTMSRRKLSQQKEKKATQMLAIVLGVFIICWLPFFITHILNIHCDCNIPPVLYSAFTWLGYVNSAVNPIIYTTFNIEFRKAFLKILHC
How it was run: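 HEK293 cells stably expressing DRD2 were cultured 24 h at 37 C, then given Ro20-1724 (0.1 mM final) and compounds for 10 min at room temperature. NKH477 (200nM) was then added for 30 min. cAMP was read by HTRF.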

[16] = molecular target: D(2) dopamine receptor (Homo sapiens) (UniProt P14416); experiment: Dopamine D2 receptor (DRD2) small molecule antagonists, cell-based qHTS assay (AID 1963595; active = well fitted inhibition curve with a large enough effect in the signal ratio in the repeat runs, with a control signal flat; the % refers to the signal ratio)
How it was run: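 HEK293 cells stably expressing DRD2 were preincubated with 0.1 mM Ro20-1724, then with compound for 10 min at room temperature. Cells were stimulated with 200 nM NKH477 plus 12 nM quinpirole for 30 min, and cAMP was read by HTRF.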

[17] = molecular target: 5-hydroxytryptamine receptor 2A (Homo sapiens) (UniProt P28223); experiment: 5-hydroxytryptamine receptor 2A (HTR2A) small molecule antagonists, cell-based qHTS assay (AID 1963586); also: nearly all actives have a fitted effect of over 45% in size
How it was run: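 CHO cells stably expressing human HTR2A were plated for 18 h at 37 C, then loaded with calcium dye for 1 h. Compounds were preincubated 5 min at room temperature before DOI (4 nM solution) was added. Kinetic fluorescence was read for 3 min.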

[18] = molecular target: Beta-2 adrenergic receptor (Homo sapiens) (UniProt P07550); experiment: Adrenergic beta2 receptor (ADRB2) small molecule antagonists, cell-based qHTS assay (AID 1963592); also: series mostly up to about 92 µM; nearly all actives have a fitted effect of over 50% in size
Beta-2 adrenergic receptor (Homo sapiens), sequence (P07550 whole entry, looked up): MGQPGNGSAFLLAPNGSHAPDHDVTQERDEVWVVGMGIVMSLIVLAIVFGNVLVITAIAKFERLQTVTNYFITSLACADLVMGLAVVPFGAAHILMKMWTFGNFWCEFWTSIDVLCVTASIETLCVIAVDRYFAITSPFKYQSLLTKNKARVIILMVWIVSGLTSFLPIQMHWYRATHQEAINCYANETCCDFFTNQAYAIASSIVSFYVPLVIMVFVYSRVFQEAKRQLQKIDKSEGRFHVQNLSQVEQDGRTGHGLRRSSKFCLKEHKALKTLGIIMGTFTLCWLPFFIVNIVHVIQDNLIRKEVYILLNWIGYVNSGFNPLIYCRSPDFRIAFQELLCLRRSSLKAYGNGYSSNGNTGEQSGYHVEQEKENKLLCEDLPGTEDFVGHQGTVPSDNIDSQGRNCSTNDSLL
How it was run: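 Assay format: CHO-ADRB2 cells, 18-20hr seeding at 37C/5% CO2, then compound plus 1nM isoproterenol agonist mix for 0.5hr RT. Homogeneous time-resolved fluorescence cAMP detection after 1hr, expressed as 665/615 nm ratio.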

[19] = cAMP Responsive Elements (CRE) small molecule antagonists, cell-based qHTS assay (AID 1963591; active = well fitted inhibition curve with a large enough effect in the signal ratio in the repeat runs, not every such curve was filed as active; the % refers to the signal ratio)
How it was run: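 HEK293T CRE-bla; 18 h preincubation; compound pin-transfer; NKH477 0.25 uM final, 3 h, 37 C; LiveBLAzer FRET substrate 2 h RT.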

Measured: Potency

CCN(CC)CCOC(=O)C(Cc1cccc2ccccc12)CC1CCCO1 (stereo unspecified)
inactive: [1] | [2] | [3] | [4] | [5] | [6] | [7] | [8] | [9] | [10] | [11] | [12] | [13] | [14] | [15] | [16]

Cc1oc(-c2ccccc2)nc1CCC(=O)c1ccc(CC2SC(=O)NC2=O)cc1 (stereo unspecified)
inactive: [1] | [2] | [3] | [4] | [5] | [6] | [7] | [8] | [9] | [10] | [17] | [11] | [12] | [13] | [18] | [16]

CCCCCCCC/C=C\CCCCCCCC(=O)OC[C@@H](O)[C@H]1OC[C@H](O)[C@H]1O
inactive: [1] | [2] | [3] | [4] | [5] | [6] | [7] | [8] | [9] | [10] | [11] | [12] | [13] | [14] | [19] | [18]

O=C=Nc1cccc(C(F)(F)F)c1
inactive: [1] | [2] | [3] | [4] | [5] | [6] | [7] | [8] | [9] | [10] | [11] | [12] | [13] | [14] | [19] | [18] | [15] | [16]

CCO[Si](CCCCl)(OCC)OCC
inactive: [1] | [2] | [3] | [4] | [5] | [6] | [7] | [8] | [9] | [10] | [11] | [12] | [13] | [14] | [19] | [18] | [16]

CCC(C(=O)OCCN1CCOC(c2ccccc2)C1C)c1ccccc1 (stereo unspecified)
inactive: [1] | [2] | [3] | [4] | [5] | [6] | [7] | [8] | [9] | [10] | [11] | [13] | [14] | [19] | [18] | [15] | [16]

CCCc1nc2c(C)cc(-c3nc4ccccc4n3C)cc2n1Cc1ccc(-c2ccccc2C(=O)O)cc1
inactive: [1] | [2] | [3] | [4] | [5] | [6] | [7] | [8] | [9] | [10] | [11] | [12] | [13] | [18] | [15] | [16]
